LmPK inhibitor: qHTS Assay for Inhibitors of Leishmania Mexicana Pyruvate Kinase (LmPK) | Q27686 | AID 1721, 2009 | purified LmPK, Kinase-Glo ATP luminescence, 1 h | 0.37% of 290,000 active | Potency, µM (titrated, usually from 57.5 µM), inactives show at the highest dose activity change, negative = inhibition, most hits filed as inhibitors; also: potency is read from the fitted curve at half-maximal effect; % is scaled to controls: 0 for no effect and ±100 for the full control effect
Target sequence (Q27686 whole entry, looked up): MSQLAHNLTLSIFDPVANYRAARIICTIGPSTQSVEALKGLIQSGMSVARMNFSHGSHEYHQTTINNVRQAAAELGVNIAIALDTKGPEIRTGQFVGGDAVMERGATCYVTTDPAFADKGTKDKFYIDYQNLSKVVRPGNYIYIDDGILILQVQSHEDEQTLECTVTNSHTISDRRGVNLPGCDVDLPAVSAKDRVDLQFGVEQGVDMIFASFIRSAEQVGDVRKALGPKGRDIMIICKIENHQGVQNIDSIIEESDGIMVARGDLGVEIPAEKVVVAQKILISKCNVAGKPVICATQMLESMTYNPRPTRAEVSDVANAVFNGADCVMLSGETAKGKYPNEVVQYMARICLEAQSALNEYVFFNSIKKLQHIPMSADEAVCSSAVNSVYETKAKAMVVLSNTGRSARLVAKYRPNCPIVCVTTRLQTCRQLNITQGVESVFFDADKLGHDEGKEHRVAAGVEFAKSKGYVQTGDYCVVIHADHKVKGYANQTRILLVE
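qHTS format; LmPK 0.1 nM; substrates PEP 0.5 mM and ADP 0.1 mM. One-hour room-temperature incubation, then coupled luciferase luminescence; 0.5 nM enzyme wells mark activation.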
Cycloheximide cs: Cycloheximide Counterscreen for Small Molecule Inhibitors of Shiga Toxin; cell reporter, cycloheximide protein synthesis inhibition counterscreen; max response, %; 12% of 300,000 active; AID 2314, 2010; in the data active = max response mostly above about 13%, no sharp cut-off; inactive = mostly below about 14%; also: read at 38.3 µM for the half of the compounds with a filed dose; 0% is about no effect
SARS PLpro yeast: qHTS of Yeast-based Assay for SARS-CoV PLP; Potency, µM (series often up to 32.9 µM), without a hit: at the top dose activity, positive = growth rescue, hits mostly activators; 0.19% of 330,000 active; S. cerevisiae expressing SARS-CoV PLpro, growth rescue; calls by dose curve; also: potency is read from the fitted curve at half-maximal effect; 0% is about no effect; nearly all actives have a fitted effect of over 55% in size
Tb PYK inh: qHTS of Trypanosoma Brucei Inhibitors; pyruvate kinase (Trypanosoma brucei), Q57TT1; TbPYK enzyme, Kinase-Glo Plus ATP luminescence, 45 min; Potency, µM (highest dose often 76.8 µM), for inactives: at the top dose activity, negative = inhibition, most hits filed as inhibitors; 0.12% of 410,000 active; AID 624173, 2012; also: potency is read from the fitted curve at half-maximal effect; % is scaled to controls: 0 for no effect and ±100 for the full control effect; nearly all actives have a fitted effect of over 50% in size
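T. brucei PYK with substrate was exposed to pin-transferred compounds across a concentration series, then started with 130 uM ADP (final). After 45 min at room temperature, Kinase-Glo Plus luminescence was read, normalized and curve-fitted.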
NS1 function inh: qHTS Assay for Inhibitors of Influenza NS1 Protein Function. Potency, µM (titrated, usually from 46.1 µM), inactives show top-dose activity, positive = more growth. 0.4% of 270,000 active; calls by dose curve; also: potency is read from the fitted curve at half-maximal effect; actives are rising curves; nearly all actives have a fitted effect of over 50% in size
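Compounds were scored for reversing the slow growth caused by influenza A NS1 in S. cerevisiae, measured by optical density at 600 nm. Assay medium contained 2% galactose at pH 6.0; NS1-free yeast of the same strain were the positive control.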
Shiga inhibitor: A qHTS for Small Molecule Inhibitors of Shiga Toxin; AID 2315, 2010; inhibition, % at 38.7 µM; 9.2% of 290,000 active; Vero cells, Shiga toxin protein synthesis inhibition reporter; in the data active = inhibition mostly above about 28%, no sharp cut-off; inactive = mostly below about 43%; also: 0% is about no effect
* hit, by the source's call; ? = inconclusive; nt = not tested or not shown; [ ] = another dose, or the depositor's remark. The sample as a whole holds a higher share of hits than the screen did. Unless noted, calls follow the shape of the dose curve; as a rule, active = well fitted curve in the direction sought with a large enough effect; inconclusive = small, poorly fitted or top-dose-only effect, or another doubt; inactive = no such curve, though single readings can be large; an effect the other way counts as inactive or inconclusive.

SMILES	LmPK inhibitor	Cycloheximide cs	SARS PLpro yeast	Tb PYK inh	NS1 function inh	Shiga inhibitor
COc1ccc(-n2ncc(C(=O)NCc3cccs3)c2C2CCN(C(=O)OC(C)(C)C)CC2)cc1	nt	nt	nt	0.5%[15.4 µM]	nt	nt
Cc1c(C(=O)Nc2ccc(C(C)C)cc2)sc2nc3n(c(=O)c12)CCC3	nt	nt	nt	2.1%	nt	nt
CCOC(=O)c1c(C)[nH]c(C)c1S(=O)(=O)N1CCC(C(=O)Nc2ccc(OC)c(OC)c2)CC1	nt	nt	nt	4.0%	nt	nt
CCOC(=O)C(=O)N(C)c1c(CC)nc2c(OCc3ccccc3OC)cccn12	nt	nt	nt	1.5%	nt	nt
COc1cccc(NC(=O)C(C)C)c1	nt	nt	3.8%	-0.9%	nt	nt
C/C(=N\NC(=O)c1ccc(N/N=C(\C)c2ccncc2)cc1)c1ccncc1	-2.6%	8.0	2.1%	-6.3%	nt	-12.9
O=C(O)CSc1cc(NS(=O)(=O)c2cccc([N+](=O)[O-])c2)c2ccccc2c1O	14.1µM*	12.9*	-6.4%	?	-6.9%	10.9
O=C(Nc1ccccc1C(=O)Nc1ccccn1)c1ccccc1F	-2.4%	-2.6	1.0%	-1.5%	3.6%	-5.0
O=C(CCNC(=O)C1CCN(S(=O)(=O)c2ccccc2)CC1)Nc1cccc(C(F)(F)F)c1	-11.3%	16.2*	7.9%	-0.1%	-28.3%	19.6
Cc1nn(-c2ccc(N3CCOCC3)nn2)c(C)c1CCC(=O)NCc1ccc(Cl)cc1	nt	nt	nt	2.0%	nt	nt
Cc1ccc(Cn2ccc(C3CC3)n2)cc1	0.8%	61.9*	1.3%	0.8%	nt	52.2
CC1(C)CCC=[N+]1[O-]	nt	nt	nt	nt	-2.7%	nt
CN(Cc1ccccc1)C(=O)c1cc(-c2ccc(Br)cc2)on1	3.8%	20.7*	-18.0%	-5.5%	-10.4%	68.9*
C/C(=N\NC(=O)C(N)=O)c1ccc(O)cc1O	1.2%	16.2*	10.7%	0.3%	nt	20.6
CC(/C=N/NC(=O)c1ccccc1C)=C\c1ccccc1	nt	nt	nt	6.6%	nt	nt
CCOc1ccc(-c2cn(CCC#N)cn2)cc1	-3.4%	14.5*	3.0%	2.4%	-4.9%	18.3
O=C(CSc1ccccn1)Nc1ccc2c(c1)OCCO2	-4.0%	54.5*	-3.5%	4.6%	-9.2%	88.8*
CC(C)CN(C[C@@H](OP(=O)(O)O)[C@H](Cc1ccccc1)NC(=O)O[C@@H]1CCOC1)S(=O)(=O)c1ccc(N)cc1	nt	nt	nt	1.9%	nt	nt
CC(=O)c1ccc(NC(=O)C(C)NCc2ccccc2Cl)cc1 (centres undefined)	-6.2%	24.2*	-1.4%	0.8%	nt	23.1
Cc1ccc(NC(=O)CCc2c(C)nn(-c3ccc(N4CCCCC4)nn3)c2C)cc1	-0.1%	53.3*	-0.9%	0.5%	-20.4%	86.4*
CCOC(=O)c1ccc(NC(=O)C2CC2)cc1	-3.3%	22.4*	-3.0%	0.8%	-60.0%	71.6*
CC(=O)Nc1ccc(N=Cc2ccc[nH]2)cc1	-5.9%	15.4	-4.4%	1.4%	-11.1%	40.6
O=c1[nH]nc(CNc2ccc(OC(F)(F)F)cc2)c2ccccc12	1.4%	21.5	-22.3%	0.5%	nt	27.9
c1ccc2nc(SCc3cn4ccccc4n3)cnc2c1	-4.3%	39.9*	3.4%	-7.5%	-2.7%	63.6*
O=C(CSc1nnc(NC(=O)c2ccco2)s1)Nc1cccc(F)c1	-1.5%	32.4*	-1.3%	3.0%	-12.3%	78.3*
SMILES	LmPK inhibitor	Cycloheximide cs	SARS PLpro yeast	Tb PYK inh	NS1 function inh	Shiga inhibitor
Cc1cc(/C=C(\C#N)C(=O)NCC2CCCO2)c(C)n1-c1ccc(Cl)cc1 (centres undefined)	3.5%	25.5*	-6.1%	-1.3%	-1.5%	64.5*
COc1ccc(S(=O)(=O)NCc2ccco2)cc1NC(=O)c1ccccc1	-6.2%	47.0*	4.3%	-3.8%	13.0%	64.9*
CC(C)c1ccccc1NC(=O)Nc1ccc2c(c1)OCO2	-5.5%	1.8	-5.9%	6.7%	-5.9%	24.9
CCOC(=O)c1c(NC(=O)CSc2nnnn2C)sc(C)c1-c1ccc(C)cc1	4.1%	15.6*	8.2%	0.9%	0.1%	-15.6
CCOC(=O)C1=C(COC(=O)CCCOc2ccccc2)NC(=O)NC1C (centres undefined)	nt	nt	0.3%	-2.6%	nt	nt
Cc1cccc(/C(N)=N/OC(=O)c2ccco2)c1	15.8µM*	26.4*	-38.6%	-14.7%	-115.9%	71.5*
